Data published in PubChem BioAssay (EPA / NIEHS).
Activity calls are given as the source filed them. The calls were made as follows: active = hit-call score of the fitted dose curve at least 0.9, where 1 is the maximum; inactive = score below 0.9.

What follows are compounds tested on Interleukin-8 (IL8), CXCL8 (gene 3576) (assay: BSK_LPS_IL8: BioMAP Diversity Plus: LPS Assay for Interleukin-8 (IL8) Biomarker Activity (AID 2283078)). Conditions: primary human HUVEC with PBMC; actives raise or lower the signal.
Procedure: BSK_LPS is a cell-based, multiplexed-readout assay that uses umbilical vein endothelium and peripheral blood mononuclear cells, a human vascular primary cell co-culture, with measurements taken at 24 hours after chemical dosing in a 96-well plate.BSK_LPS_IL8 is an assay component measured in the BSK_LPS assay. It measures IL-8 antibody related to regulation of gene expression using ELISA technology.Data from the assay component BSK_LPS_IL8 was analyzed into 1 assay endpoint. This assay endpoint, BSK_LPS_IL8, was analyzed with bidirectional fitting relative to DMSO as the negative control and baseline of activity. Using a type of binding reporter, gain or loss-of-signal activity can be used to understand changes in the signaling as they relate to the gene CXCL8. Furthermore, this assay endpoint can be referred to as a primary readout, because this assay has produced multiple assay endpoints where this one serves a signaling function. To generalize the intended target to other relatable targets, this assay endpoint is annotated to the cytokine intended target family, where the subfamily is interleukins.
The levels of cell surface (or secreted, indicated by the prefix "s") biomarker endpoints were measured by ELISA. Overt cytotoxicity to cells in confluent adherent cultures (all systems other than the BT system) was assessed by measuring total protein levels using sulforhodamine B (SRB) staining in parallel cultures at the time of biomarker measurements, indicated as SRB endpoints. For proliferation assays for adherent cell types, individual cell types are cultured at sub-confluence and relative cell numbers quantified by SRB staining at time points optimized for each system (48 h: 3C and CASM3C systems; 72 h: BT and HDF3CGF systems; 96 h: SAg system). SRB was performed by staining cells with 0.1% SRB after fixation with 10% TCA and reading wells at 560 nm.Viability and proliferation of PBMC (T cells) was quantified by Alamar Blue reduction for the SAg and BT systems. For PBMC viability (referred to as PBMC Cytotoxicity within the assay endpoint names), cells were plated (75,000/well in a 96-well plate) and then chemical samples added for 1 h before addition of activators, SEB and TSST-1 (20 ng/mL final concentration each). Cells were incubated for 90 h. Then, Alamar Blue (20 uL/well) (Invitrogen, Cat DAL1100) was added for 6 h, and the plates were read with a fluorescence microplate reader at 546/580 nm (excitation/emission). For PBMC proliferation, cells were plated and activated as above but incubated for only 16 h prior to addition of Alamar Blue. Plates were read after 6 h.

Row | SMILES | outcome | AC50
1 | CCCCOC(=O)CC(CC(=O)OCCCC)(OC(C)=O)C(=O)OCCCC | inactive | –
2 | Cc1cccc2ccccc12 | inactive | –
3 | OCCO | inactive | –
4 | CCCCCCCCCCCC[N+](C)(C)C | – | 20 µM (active)
5 | O=C(O)Cn1c(=O)n(Cc2ccc(Br)cc2F)c(=O)c2ccc(Cl)cc21 | inactive | –
6 | O=C(Nc1ccc(Cl)cc1)Nc1ccc(Cl)c(Cl)c1 | – | 1.74 µM (active)
7 | CN(C)c1ccc(C(=C2C=CC(=[N+](C)C)C=C2)c2ccc(N(C)C)cc2)cc1 | – | 1.26 µM (active)
8 | COc1ccc2cc(S(=O)(=O)N[C@H](CC(=O)N[C@H](Cc3ccc(CN4[C@H](C)CCC[C@@H]4C)cc3)C(=O)N(C)C(C)C)c3ccc4c(c3)OCO4)ccc2c1 | – | 5.7 µM (active)
9 | CCCCCCCCCC(=O)O | inactive | –
10 | Clc1ccccc1C(c1ccccc1)(c1ccccc1)n1ccnc1 | – | 30.9 µM (active)
11 | O=C(O)Cc1cc(I)c(Oc2ccc(O)c(I)c2)c(I)c1 | inactive | –
12 | Oc1ccccc1 | inactive | –
13 | Cc1ccc(C(C)C)cc1 | inactive | –
14 | Cc1ccc2oc(CN(Cc3ccccc3)C(=O)Nc3c(F)cc(F)cc3F)c(-c3ccc(Cl)cc3)c2c1 | inactive | –
15 | c1ccc2n[nH]nc2c1 | inactive | –
16 | CCCCCCCCOC(=O)c1cc(O)c(O)c(O)c1 | – | 24.6 µM (active)
17 | CC(C)(O)c1ccc(CNC(=O)c2cccnc2Oc2ccc3nonc3c2)cc1 | inactive | –
18 | CCN(Cc1cccnc1)C(=O)c1cccc(Cl)c1[C@]1(C)C(=O)N(Cc2ccc(OC)cc2OC)c2ccc(Cl)cc21 | – | 5.54 µM (active)
19 | Cc1cc(F)ccc1-c1cc(N2CC[C@@H](O)[C@H]2CO)ncc1N(C)C(=O)C(C)(C)c1cc(C(F)(F)F)cc(C(F)(F)F)c1 | – | 10.8 µM (active)
20 | c1ccc2ccccc2c1 | inactive | –

Row | SMILES | outcome | AC50
21 | CC1=CC(=O)/C(=C(/C)O)C(=O)O1 | inactive | –
22 | COc1cccc([C@H](O)C2CCN(CCc3ccc(F)cc3)CC2)c1OC | inactive | –
23 | CC(O)CC(C)(C)O (stereo not given) | inactive | –
24 | CCCOC(=O)c1cc(O)c(O)c(O)c1 | inactive | –
25 | CCO[Si](CCCNC(N)=O)(OCC)OCC | inactive | –
26 | O=CCCCC=O | inactive | –
27 | OC12N=C(c3ccccc3)SC1Cc1cc(Cl)ccc12 (stereo not given) | inactive | –
28 | CC(C)(C)c1csc(-c2cc3cc(OCc4ccccc4CC(=O)O)ccc3o2)n1 | inactive | –
29 | Clc1cc(Cl)c2c(c1)N=C1CCCCCN1C2 | inactive | –
30 | CCCCCCCCCCCO | inactive | –
31 | CO[C@H]1/C=C/O[C@@]2(C)Oc3c(C)c(O)c4c(O)c(c(/C=N/N5CCN(C)CC5)c(O)c4c3C2=O)NC(=O)/C(C)=C\C=C\[C@H](C)[C@H](O)[C@@H](C)[C@@H](O)[C@@H](C)[C@H](OC(C)=O)[C@@H]1C | inactive | –
32 | CCCCCCCCCCCCO | inactive | –
33 | C[C@]12CC[C@@H]3c4ccc(O)cc4CC[C@H]3[C@@H]1CCC2=O | inactive | –
34 | O=c1[nH]sc2ccccc12 | – | 22.1 µM (active)
35 | NCc1cccc(C2CCN(C(=O)c3ccc(C#Cc4ccccc4F)o3)CC2)c1 | – | 25.8 µM (active)
36 | CN1C(=O)CC[C@H]1c1cccnc1 | inactive | –
37 | CC[C@H](NC(=O)c1cc(F)ccc1NS(=O)(=O)c1cccc2cccnc12)c1ccccc1 | inactive | –
38 | O=C1CCC(C2CCCCC2)CC1 | inactive | –
39 | CC[C@@H]1C[C@H](N(Cc2cc(C(F)(F)F)cc(C(F)(F)F)c2)C(C)=O)c2cc(C(F)(F)F)ccc2N1C(=O)OC(C)C | inactive | –
40 | CCCC(=O)OCCC(C)C | inactive | –
